From PubChem BioAssay AID2314 (National Center for Advancing Translational Sciences (NCATS), 2010)
“And” between values parts separate entries of the source, which are not always exact repeats. Identical values can stand only once. Among all 300,000 compounds or so, about 37,000 (12%) were called active. Cut-off read from the data, not from the text of the source: active = max response mostly above about 13% (no sharp cut-off); inactive = mostly below about 14%. The sample as a whole holds a higher share of actives than the screen did.

Test: Cycloheximide Counterscreen for Small Molecule Inhibitors of Shiga Toxin; note: read at 38.3 µM for the half of the compounds with a filed dose; 0% is about no effect
Conditions: cell reporter, cycloheximide protein synthesis inhibition counterscreen; stronger effect = higher value
With `O=C(CN1C(=O)c2cccnc2Oc2ccc(Cl)cc21)NCCc1ccccc1` the max response was 18.6% (inactive).
With `CC1(C)CC(CC(=O)O)C(=O)O1` (stereo not given) the max response was -0.893% (inactive).
With `Fc1cccc2ncnc(OCc3ccccc3)c12` the max response was 6.13% (inactive).
In the case of `CC(=O)N1c2ccc(S(=O)(=O)N3CCC(C(=O)NC4CCCCC4C)CC3)cc2CC1C` (stereo not given), the max response is reported as 4.46% (inactive).
For `Cc1n[nH]c(C)c1S(=O)(=O)N1CCCC(C(=O)Nc2ccc(Br)cc2)C1` (stereo not given), the max response was -4.38% (inactive).
For `Cc1nc2ccc(N3CCN(C)CC3)cc2nc1C`, the max response was 40.7% (active).
In the case of `CCN(CCNC(=O)C1=C(C)C(=O)OC12CCC(C)CC2)c1ccccc1` (stereo not given), the max response is reported as 3.3% (inactive).
For `Cn1c2ccc(F)cc2c2nnc(NN)nc21`, the max response was 0.49% (inactive).
For `O=C(COC(=O)c1ccc(NS(=O)(=O)c2cccs2)cc1O)Nc1ccc(F)cc1`, the max response was 0.935% (inactive).
For `COc1ccc(NC(=O)c2cc([N+](=O)[O-])ccc2NC(=O)CNC2CCCCC2C)c(OC)c1` (stereo not given), the max response was -4.84% (inactive).
For `COc1ccccc1N1CCN(C(=O)c2cc(-c3ccc(Cl)c(Cl)c3)on2)CC1`, the max response was -1.8% (inactive).
With `COc1cccc(C2CC(c3ccccc3)=NN2S(=O)(=O)c2ccccc2)c1OC` (stereo not given) the max response was 0.319% (inactive).
With `Cc1c(C(=O)NCC(c2ccco2)N2CCCC2)oc2ccc(Cl)cc12` (stereo not given) the max response was 37.1% (active).
With `COc1ccc(C(=O)CCc2ccccc2O)c(OC)c1` the max response was 32.7% (active).
In the case of `Cc1cccc(NC(=S)N2CCCC(c3nc4ccccc4[nH]3)C2)c1` (stereo not given), the max response is reported as 2.24% (inactive).
For `COc1ccc(C2C(C(C)=O)=C(O)C(=O)N2c2nccs2)cc1` (stereo not given), the max response was -3.41% (inactive).
For `O=C(NCc1ccco1)c1cc2sccc2n1Cc1ccc(F)cc1`, the max response was 45.3% (active).
In the case of `COc1ccc(C(=O)/C=C/c2ccc(OC3CSC3)cc2)cc1`, the max response is reported as -1.52% (inactive).
In the case of `CCOC(=O)NNc1cc(C(F)(F)F)ccn1`, the max response is reported as -0.89% (inactive).
With `COC(=O)C1=C(N)Oc2cc(C)[nH]c(=O)c2C1c1ccc(Cl)cc1` (stereo not given) the max response was 0.893% (inactive).
For `Cn1c(CCN2CCCC2)nc2cc(NS(=O)(=O)c3ccccc3)ccc21`, the max response was 9.99% (inactive).
For `CCOC(=O)C1CCCN(S(=O)(=O)c2ccc3c(c2)C(C)(C)C(=O)N3C)C1` (stereo not given), the max response was -2.15% (inactive).
In the case of `CCOC(=O)C1CCCN(S(=O)(=O)c2ccc(-n3cnnn3)c(C)c2)C1` (stereo not given), the max response is reported as -3.27% (inactive).
For `CN1CCN(c2ccccc2NC(=O)COc2ccc(C3CCCCC3)cc2)CC1`, the max response was -1.31% (inactive).
For `CCOC(=O)C(CC)/C(C)=N\NC(=O)c1cccc(C)c1` (stereo not given), the max response was 27.9% (active).
For `CCc1ccccc1NC(=O)[C@@H]1CCC(=O)N1C1OC(=O)c2c1ccc(OC)c2OC` (stereo not given in full), the max response was -2.07% (inactive).
For `CSCc1nnc(NC(=O)c2ccc(S(=O)(=O)N3CCCCC3C)cc2)o1` (stereo not given), the max response was -2.84% (inactive).
For `COc1ccc(CCNC(=O)C2CCCN2C(=O)Nc2ccccc2)cc1OC` (stereo not given), the max response was -1.21% (inactive).
With `COC(=O)c1c(-c2ccc(C)cc2)csc1N` the max response was 9.52% (inactive).
In the case of `Cc1ccn2c(=O)c(C(=O)NCCC3=CCCCC3)c(O)nc2c1`, the max response is reported as 16.1% (inactive).
For `Cc1cc(N)n2nc(-c3ccc(C(C)(C)C)cc3)cc2n1`, the max response was 46.8% (active).
In the case of `O=C(CCCCCn1c(=S)[nH]c2cc3c(cc2c1=O)OCO3)N1CCN(c2ccc(F)cc2)CC1`, the max response is reported as 10.7% (inactive).
In the case of `CN(NC(=O)c1ccccc1F)c1nc(C(F)(F)F)nc2ccccc12`, the max response is reported as -3.39% (inactive).
In the case of `COC(=O)[C@@H](NC(=O)Nc1cc(Cl)ccc1C)C(C)C`, the max response is reported as -5.71% (inactive).
In the case of `Cn1nc(C(F)(F)F)c(C(=O)Nc2cccc(C(F)(F)F)c2)c1SCc1ccc(Cl)cc1`, the max response is reported as -3.55% (inactive).
In the case of `COc1cc(S(=O)(=O)N2CCOCC2)ccc1NC(=O)COc1ccc(N(C)S(=O)(=O)c2ccc(C)cc2)cc1`, the max response is reported as -7.22% (inactive).
For `CC(=O)c1sc(NC(=O)c2ccc(C)cc2)nc1C`, the max response was 54.3% (active).
In the case of `O=C(CN(Cc1ccc(Br)cc1)S(=O)(=O)c1ccccc1)NCc1ccncc1`, the max response is reported as -2.43% (inactive).
For `CC(=O)Nc1ccc(S(=O)(=O)N2N=NC3C2C2CC4C3(CN(C(=O)OC(C)(C)C)S4(=O)=O)O2)cc1` (stereo not given), the max response was 3.73% (inactive).
With `COC(=O)c1ccc([C@@H](O)[C@H](C)C(=O)CC(=O)OC(C)(C)C)cc1` the max response was 16.5% (inactive) and 4.37% (inactive).
With `Cn1c(CSCC(=O)Nc2ccccc2)nnc1SCc1ccccc1` the max response was 1.76% (inactive).
In the case of `O=C(Nc1ccccc1Cl)O/N=C(/c1ccccc1)c1ccccn1`, the max response is reported as -2.08% (inactive).
For `O=C1c2ccccc2C(=O)N1CCc1nn[nH]n1`, the max response was -3.78% (inactive).
For `Cc1ccc(-n2nc3ccc(NC(=O)/C=C/c4ccco4)cc3n2)cc1C`, the max response was 30.3% (inactive).
For `O=C(NC1=NCCS1)c1ccc(Cl)s1`, the max response was 66.8% (active).
In the case of `Cc1cc(C)cc(C(=O)N(CCc2ccccc2)C2=CC3CCC(C2)N3C)c1` (stereo not given), the max response is reported as 3.92% (inactive).
For `C=CCNC(=O)c1ccc2c3n(nc2c1)-c1ccc(C)cc1CO3`, the max response was 34.5% (active).
With `CC(=O)c1ccc(NC(=S)NC(=O)CC(C)C)cc1` the max response was 9.98% (inactive).
With `CN(C)c1nc(Nc2ccc(Cl)c(Cl)c2)nc(N(C)C)n1` the max response was 1.57% (inactive).
For `COc1ccc(-c2cc(=O)oc3cc(OCC(=O)N[C@@H](Cc4c[nH]c5ccccc45)C(=O)O)ccc23)cc1`, the max response was 0.573% (inactive).
For `COc1ccc(CC(=O)Nc2ccc(C(=O)NC(C)(C)C)cc2)cc1`, the max response was 7.23% (inactive).
In the case of `Cc1cccc(OC(C)C(=O)N2CCc3ccccc3C2)c1` (stereo not given), the max response is reported as -3.38% (inactive).
With `CC(Sc1nc2cc(Cl)ccc2s1)C(=O)Nc1ccc2c(c1)OCO2` (stereo not given) the max response was 29% (active).
In the case of `CN1CCNC(=O)C1CC(=O)NCCC1=CCCCC1` (stereo not given), the max response is reported as 6.87% (inactive).
With `COc1ccc(N2CCN(C(=O)CCc3nc(-c4ccc(C)cc4)no3)CC2)cc1` the max response was -3.69% (inactive).
With `O=C1CCN(Cc2ccccc2)CCN1[C@H](CSc1ccccc1)c1ccccc1` the max response was -1.82% (inactive).
For `C#CCNc1ccc(C(=O)OCC)cc1`, the max response was 31.8% (active).
In the case of `Cc1ccc(N(C(=O)Cc2cccs2)C(C(=O)NCC2CCCO2)c2ccncc2)cc1` (stereo not given), the max response is reported as 30.3% (active).
With `COc1cccc(CNC(=O)C2CC(=O)N(C3CCCCCCC3)C2)c1` (stereo not given) the max response was 24.6% (inactive).
With `O=C(COC(=O)/C=C/c1ccc(S(=O)(=O)N2CCCCCC2)cc1)NCc1ccccc1Cl` the max response was 0.471% (inactive).
